An excerpt weighted towards active compounds, which were near 3% of everything screened.
MITF act: activators of MITF-driven TRPM1 promoter reporter, primary screen, cell-based, SK-MEL-5, luciferase, single point | SK-MEL-5 TRPM1-promoter luciferase, 24 h; % of positive control, neutral wells = 0 | activation, % at 12.5 µM | hit rate 0.75% among 300,000 | AID 588334, 2011;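 active = mean activation of at least 80% with every replicate also reaching 80%; inconclusive = mean reaches 80% but some replicate falls short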;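 also: 0% = neutral control wells and 100% = parthenolide positive control wells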
Statin myotox sup: suppressors of statin myotoxicity in C2C12 myotubes, primary screen, cell-based, single point, plate reader. hit rate 0.78% among 330,000. AID 602340, 2012. C2C12 myotubes + simvastatin, ATP luminescence, 48 h; scaled: DMSO 0, geranylgeraniol control 100. rescue of ATP level, % at 7.49 µM;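 active = mean ATP rescue above about 67%, or every replicate alone reaching that limit, limit read from the data, passing the limit was not always enough; inconclusive = no clear call, values can overlap the other calls; inactive = mean under the limit and some replicate under it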;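 also: myotubes were challenged with 10 µM simvastatin during compound exposure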
Wnt bcat act: Wnt/beta-catenin pathway activators, primary screen, cell-based, plate reader, single point; Wnt/beta-catenin reporter cell assay, activator; activation, % at 9.35 µM; hit rate 1.2% among 300,000; AID 743398, 2014; in the data active = activation above about 30%, passing the limit was not always enough; inconclusive = no clear call, values can overlap the other calls;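 also: 0% = neutral control wells and 100% = positive control wells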
esBAF inh: Bmi1 luciferase reporter increase in mESCs, primary screen, esBAF inhibitor project, mouse ES cells, Bmi1 luciferase knock-in, single point; 24 h; 100% = twice the neutral-well signal; reporter increase, % at 12.5 µM; hit rate 2% among 350,000; AID 602393, 2012; in the data active = activation above about 40%; inconclusive = no clear call, values can overlap the other calls;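 also: 0% = median of the plate's neutral control wells and 100% = double that signal; a rise in the Bmi1 reporter signal indicates esBAF inhibition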
The depositor's hits bear a star; ? = inconclusive; . = no result shown.

SMILES | MITF act | Statin myotox sup | Wnt bcat act | esBAF inh
COc1ccc(-c2cc(C(=O)NCc3cccs3)no2)cc1 | 92* | 7 | ? | 42*
CN1CCN(c2ccc(NC(=O)c3ccc(-c4ccccc4F)o3)cc2)CC1 | 27 | -2 | 49* | -23
COc1cc(C)ccc1OCc1cc(C(=O)N(Cc2nccn2C)C(C)C)no1 | 75 | 17 | 27 | 94*
Cc1ccc(OCC(=O)Nc2cccc(O)c2)cc1C | 104* | 5 | 49* | 18
Nc1ccc(-c2nc3ccccc3[nH]2)cc1 | 7 | -13 | ? | -36
CC(C)C(=O)Nc1nc2cc3c(cc2s1)OCO3 | . | -15 | 29 | 68*
OC(CCN1CCCCC1)(c1ccccc1)c1ccccc1 | -1 | -2 | -1 | 6
O=C(Nc1ccccc1)Nc1nnc(Cc2ccccc2F)s1 | . | -2 | 1 | 6
N#CCC(=O)Nc1ccc(C(=O)OCC(=O)c2ccc3c(c2)OCCO3)cc1 | 43 | 3 | 27 | 68*
CC(=O)c1cccc(Nc2nc(-c3ccccc3)cs2)c1 | 130* | -5 | 21 | 7
Nc1nc2ccc(C(=O)Nc3ccccc3)cc2s1 | 33 | -2 | . | 51*
COc1cccc(C(=O)Oc2ccccc2/C=C\C(=O)c2cc3ccccc3o2)c1 | -17 | . | 152* | .
O=C(O)c1ccc(-c2noc(-c3ccccc3C(F)(F)F)n2)cc1 | 40 | -1 | ? | 36
Cc1occc1C(=O)N/N=C/c1ccc(OCc2ccccc2)cc1 | . | -24 | 38* | 54*
O=C(O)c1ccc(COc2ccc3c(c2)CCC3)cc1 | 25 | . | 33* | .
CCC(=O)Nc1sc2c(c1C#N)CCCCC2 | 49 | 11 | . | 35
C[C@H]1CN([C@@H](C)CO)C(=O)Cc2cc(NC(=O)C3CCCCC3)ccc2O[C@H]1CN(C)C(=O)Nc1ccc2c(c1)OCO2 | . | -8 | . | 26
CN(C)C(=O)C[C@@H]1C=C[C@@H](NC(=O)Nc2cccc(F)c2)[C@H](CO)O1 | . | 0 | . | 1
Cc1cc2nc(-c3ccc(SCc4ccccn4)nc3)[nH]c2cc1C | 67 | -25 | ? | 64*
CC(C)NC(=O)N(C)C[C@@H]1Oc2ccc(NS(C)(=O)=O)cc2CC(=O)N([C@H](C)CO)C[C@H]1C | . | -18 | . | -2
COc1ccc(-c2csc(Nc3ncccc3C)n2)cc1OC | 79 | -16 | 3 | 87*
CCCN(C)C[C@H]1OCCCC[C@H](C)Oc2ccc(NS(=O)(=O)c3c(C)noc3C)cc2C(=O)N([C@@H](C)CO)C[C@H]1C | . | . | . | -7
CC(=O)NC(c1cc(Cl)c2ccccc2c1O)C(C)C (stereo unspecified) | -6 | 9 | -3 | -13
CCCNC(=O)Nc1ccc2c(c1)C(=O)N(C)C[C@@H](OC)[C@H](C)CN(CC1CCCC1)[C@H](C)CO2 | . | -4 | . | 2
COCC(=O)Nc1ccc2c(c1)OC[C@H](C)N(Cc1cncnc1)C[C@@H](C)[C@@H](OC)CN(C)C2=O | . | -7 | . | -2
SMILES | MITF act | Statin myotox sup | Wnt bcat act | esBAF inh
CC(C)NC(=O)N(C)C[C@@H]1Oc2ccc(N(C)C)cc2C(=O)N([C@@H](C)CO)C[C@@H]1C | . | 25 | . | -3
COc1cc(OC)cc(C(=O)Nc2nc3ccccc3[nH]2)c1 | 71 | . | . | .
COc1ccc(C(=O)/C=C/c2ccccc2)c(O)c1 | . | 8 | 0 | 27
COc1ccc2oc(C(=O)N3CCN(S(=O)(=O)c4c(C)c(C)cc(C)c4C)CC3)c(C)c2c1 | . | -4 | -3 | 51*
O=C(Nc1ccccc1)NC1(C(=O)NCCCN2CCOCC2)CCCCC1 | -2 | 102* | -1 | 1
O=[N+]([O-])c1cccc(NC(=S)N2CCc3ccccc3C2)c1 | 14 | 5 | 5 | 58*
C(=C\c1nc(-c2ccccc2)no1)/c1ccccc1 | 42 | 1 | 24 | 8
COc1ccccc1/C=C/C=N/n1c(-c2ccccn2)n[nH]c1=S | ? | 5 | 24 | 56*
CC(C)NC(=O)CCc1nnc(Cc2cccc(C(F)(F)F)c2)o1 | 53 | -3 | 3 | 67*
O=C(CSc1nc2ccc(NC(=O)c3ccccc3C(=O)O)cc2s1)Nc1ccc(F)c([N+](=O)[O-])c1 | -2 | -7 | 35* | 0
COc1cccc2sc3ccc(C#CC4(O)CCCCC4)cc3c(=O)c12 | 107* | 0 | 20 | 23
C/C(=N\NC(=O)c1ccccc1O)C1C(=O)c2ccccc2C1=O | 13 | -17 | . | 81*
Nc1[nH]n(-c2ccccc2)c(=O)c1N=Nc1ccc2ncsc2c1 | 49 | 6 | 20 | 35
CC(=O)c1sc(NC(=O)c2ccco2)nc1-c1ccccc1 | 67 | 11 | . | 62*
Fc1cccc(F)c1/C=N/Nc1ccccn1 | 12 | . | 6 | .
C[C@H](CO)N1C[C@H](C)[C@H](CN(C)C)Oc2ccc(NC(=O)NC3CCCCC3)cc2C1=O | . | -48 | . | -4
Cc1[nH]c2ccccc2c1C(=O)C(=O)Nc1ccc2c(c1)OCO2 | 69 | -24 | 11 | 52*
CC(C)NC(=O)N(C)C[C@H]1Oc2c(NC(=O)Nc3ccc(C(F)(F)F)cc3)cccc2C(=O)N([C@@H](C)CO)C[C@H]1C | . | -47 | . | -9
CCCC(=O)N1CCC1(C)C(=O)Nc1cc(-c2ccccc2)nn1C (stereo unspecified) | . | -18 | 33* | 55*
O=C1/C(=C\c2ccc(O)cc2)SC(=S)N1/N=C/c1ccc(O)cc1 | 12 | . | 51* | .
CC(=O)N(C)C[C@H]1Oc2cc(C#Cc3cccc(F)c3)ccc2S(=O)(=O)N([C@@H](C)CO)C[C@@H]1C | . | -6 | . | 3
Cc1nn(-c2cc(N3CCCCCC3)ccc2[N+](=O)[O-])c(=O)c2ccccc12 | 2 | 109* | 1 | 1
O=C1CCCC/C1=C\Nc1ccc(Cl)cn1 | 69 | 26 | . | 44*
Fc1ccc2cc(-c3ccccc3)ncc2c1 | 92* | 2 | 33* | 61*
COCc1cn(CC[C@H]2CC[C@H](NC(=O)c3ccc(F)cc3)[C@H](CO)O2)nn1 | . | 8 | . | 5
SMILES | MITF act | Statin myotox sup | Wnt bcat act | esBAF inh
Cc1ccc(C(=O)CSc2nnnn2C(C)C)c(C)c1 | -2 | . | . | .
Cc1ccc(NC(=O)c2ccc(NC(=O)c3ccccc3)cc2)cc1C | -21 | -19 | 1 | 1
COc1ccc(C(CNC(=O)c2cccn2C)N2CCOCC2)cc1 (stereo unspecified) | 44 | 6 | 18 | 57*
COC(=O)C1CCN(C(=O)C2CCC(=O)N(CCc3cccc(F)c3)C2)CC1 (stereo unspecified) | 19 | 12 | 3 | 53*
Cc1cccc(S(=O)(=O)N2C[C@@H](O)COC[C@@H]3O[C@@H](CC(=O)NCc4ccc5c(c4)OCO5)CC[C@H]32)c1 | . | -6 | . | 1
CC1CCCC(C)N1C(=O)COC(=O)c1cccs1 (stereo unspecified) | 20 | 0 | -3 | 4
CC(C)(C)c1cc(NC(=O)Nc2ccccc2)no1 | 113* | -5 | 41* | 27
CCC(=O)Nc1ccc2c(c1)C(=O)N(C)C[C@@H](OC)[C@H](C)CN(C(=O)c1cccnc1)[C@@H](C)CO2 | . | 3 | . | 0
Cc1noc(C)c1NC(=O)N(C)C[C@H]1OCCCC[C@H](C)Oc2ccc(N(C)C)cc2C(=O)N([C@H](C)CO)C[C@@H]1C | . | 4 | . | -4
O=C(c1cccs1)N1CCC(c2ccccc2)C1 (stereo unspecified) | 69 | . | 51* | .
O=C(Nc1cccc(C2=NCCN2)c1)Nc1cccc(C2=NCCN2)c1 | -5 | -110 | -4 | 45*
